BAZ2B inh = qHTS Assay for Inhibitors of BAZ2B | Bromodomain adjacent to zinc finger domain protein 2B (Homo sapiens), Q9UIF8 | 360,000 tested, 4.4% active | Potency, µM (top dose mostly 114 µM), hits mostly inhibitors | AlphaScreen BAZ2B-H3K14Ac peptide displacement; note: nearly all actives have a fitted effect of over 60% in size
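Complex of BAZ2B and biotin-H3K14Ac (50 nM apiece) forms over 30 min at RT, then faces library compounds up to 110 uM for another 30 min; AlphaScreen beads added, 20 min dark incubation, luminescence read.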
CtBP-E1A blk = qHTS Assay for Inhibitors of the CtBP/E1A Interaction. 340,000 tested, 0.49% active. AID 651724, 2012. AlphaScreen GST-E1A/His-CtBP binding, 1536-well; stronger effect = lower value. activity change, % (concentration not given with the values). CtBP / adenovirus E1A interaction (AlphaScreen); in the data active = activity change below about -65%; inconclusive = mostly about -30% to -63%
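Protein mix (5X: 125 nM each GST-E1A, His-CtBP) was incubated with pinned compound 2 h at 37 deg C in dark, in 50 mM Tris pH 8.0 buffer with 300 mM NaCl. Glutathione donor and nickel acceptor beads followed; AlphaScreen signal read after 1 h.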
HP1b chromo inh = HTS for Inhibitors of HP1-beta Chromodomain Interactions with Methylated Histone Tails | Chromobox protein homolog 1 (Homo sapiens), P83916 | AlphaScreen HP1-beta / biotin-H3K9me3 peptide binding | Potency, µM (doses to about 114 µM), usual class: inhibitors | 390,000 tested, 0.56% active | AID 540317, 2011; note: nearly all actives have a fitted effect of over 70% in size
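Compound inhibition of the preformed complex between 50 nM HP1-beta and 50 nM biotinylated H3K9me3 peptide was read by AlphaScreen. Buffer was PBS pH 7.4 with 0.01% Tween-20. Incubations ran 30 min at room temperature, with 10 ug/mL donor/acceptor beads.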
G9a inh = qHTS Assay for Inhibitors of Histone Lysine Methyltransferase G9a; Histone-lysine N-methyltransferase EHMT2 (Homo sapiens), Q96KQ7; G9a H3K9 monomethylation, AlphaScreen, 2 h; Potency, µM (top dose mostly 102 µM), most hits filed as inhibitors; 350,000 tested, 8.8% active; AID 504332, 2011; note: nearly all actives have a fitted effect of over 75% in size
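Compounds were preincubated with 20 nM G9a for 15 min, after which biotinylated H3K9 peptide (500 nM) and SAM (20 uM) started a 2 h room-temperature reaction. Monomethylated product was quantified by antibody-based AlphaScreen chemiluminescence.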
Six1-Eya2 inh = qHTS Assay for Inhibitors of the Six1/Eya2 Interaction; Homeobox protein SIX1 (Homo sapiens) + Protein phosphatase EYA2 (Homo sapiens), …; AlphaScreen GST-Six1/His-Eya2 binding, biochemical; stronger effect = lower value; activity change, % (concentration not given with the values); 360,000 tested, 0.56% active; AID 651725, 2012; in the data active = activity change below about -65%; inconclusive = mostly about -30% to -63%
Target sequence (O00167 whole entry, looked up): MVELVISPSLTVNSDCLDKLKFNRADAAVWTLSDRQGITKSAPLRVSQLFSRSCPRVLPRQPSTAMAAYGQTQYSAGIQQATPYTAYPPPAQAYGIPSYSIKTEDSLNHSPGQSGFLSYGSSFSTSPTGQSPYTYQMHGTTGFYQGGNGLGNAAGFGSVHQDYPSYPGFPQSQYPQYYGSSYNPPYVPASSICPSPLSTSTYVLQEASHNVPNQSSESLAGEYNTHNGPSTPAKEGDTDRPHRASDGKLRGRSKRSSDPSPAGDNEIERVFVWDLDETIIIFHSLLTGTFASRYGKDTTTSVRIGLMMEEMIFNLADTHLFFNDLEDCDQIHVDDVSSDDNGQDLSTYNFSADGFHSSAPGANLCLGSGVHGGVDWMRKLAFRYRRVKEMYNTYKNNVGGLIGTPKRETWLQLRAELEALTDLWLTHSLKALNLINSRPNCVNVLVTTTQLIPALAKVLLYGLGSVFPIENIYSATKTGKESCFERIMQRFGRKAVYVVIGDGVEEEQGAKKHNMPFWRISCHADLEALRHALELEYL
Target sequence (Q15475 whole entry, looked up): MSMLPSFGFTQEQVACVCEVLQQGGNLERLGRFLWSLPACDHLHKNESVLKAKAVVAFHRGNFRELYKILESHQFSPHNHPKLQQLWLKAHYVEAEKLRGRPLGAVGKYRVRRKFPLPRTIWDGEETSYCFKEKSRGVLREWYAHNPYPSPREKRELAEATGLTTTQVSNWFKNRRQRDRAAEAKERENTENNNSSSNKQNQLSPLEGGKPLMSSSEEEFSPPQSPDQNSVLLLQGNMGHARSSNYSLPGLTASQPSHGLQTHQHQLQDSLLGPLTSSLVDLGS
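GST-Six1 + His-Eya2 (5X stock: 250/500 nM); Tris pH 8.0, 300 mM NaCl, 0.05% BSA, 0.02% Tween 20; GSH donor/Ni acceptor beads; 1 h 37 °C dark; AlphaScreen readout.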
JMJD2A Tudor = qHTS Assay for Inhibitors of JMJD2A-Tudor Domain; Lysine-specific demethylase 4A (Homo sapiens), O75164; AlphaScreen JMJD2A-Tudor / H3K4me3 peptide binding; Potency, µM (doses to about 114 µM), actives largely listed as inhibitors; 390,000 tested, 4.4% active; note: nearly all actives have a fitted effect of over 50% in size
Hits are given with their value; 0 = inactive; ? = inconclusive; - = not tested or not shown; [ ] = remark or other dose. A selection: hits, their analogues and other compounds. The true share with any hit is near 10%. Unless noted, calls come from the whole dose curve; as a rule, active = well fitted inhibition curve with a large enough effect; inconclusive = small, poorly fitted or top-dose-only effect; inactive = no such curve, though single readings can be large or run the other way.

SMILES | BAZ2B inh | CtBP-E1A blk | HP1b chromo inh | G9a inh | Six1-Eya2 inh | JMJD2A Tudor
O=C(CNC(=O)c1ccccc1)OCC(=O)c1cccc2ccccc12 | - | - | 0 | - | - | 0
Cc1c(Cl)cccc1Nc1n[nH]c(=S)s1 | - | 0 | 50µM | - | 0 | 11µM
COc1cc2c(s1)c1cnn(Cc3ccccc3F)c(=O)c1n2C | - | - | - | - | - | 0
COc1ccccc1OC(C)C(=O)Nc1ccc2c(c1)OCCO2 (stereo not drawn) | 0 | 0 | 0 | 32µM | 0 | 0
Cc1nn(CC(=O)NC(C)c2ccccc2)c(=O)c2cc3occc3n12 (stereo not drawn) | 0 | - | 0 | 0 | - | 0
CCCOc1ccc(C(=O)Nc2ccc(Cl)c(-c3nc4ncccc4o3)c2)cc1 | 0 | - | 0 | 0 | - | 0
Cn1c(O)c(N=NC(=O)CNC(=O)c2ccccc2)c2ccccc21 | 0 | 0 | 0 | 0 | 0 | 0
CCCCNCCOCCSc1ccc(Cl)cc1 | ? | 0 | ? | 8.9µM | 0 | 1.4µM
COc1ccccc1CN(C)CC(=O)Nc1ccc(Cl)cc1F | 0 | 0 | 0 | 0 | 0 | 0
COc1ccc(CN2CC(=O)N(c3ccc(C)c(C)c3)C2=S)cc1OC | 0 | 0 | ? | 0 | 0 | 56.2µM
CCOC(=O)c1c(-c2ccc(C)cc2)csc1NC(=O)c1cc(=O)c2cc(Cl)ccc2o1 | 0 | - | 0 | 0 | - | 0
COc1cc2cc(CCCOC(=O)c3cccc(Br)c3)oc(=O)c2cc1OC | 0 | 0 | 0 | 0[0.501 µM] | 0 | 0
O=C(Nc1ccc(Cl)cc1)c1ccc2ncsc2c1 | 0 | - | 0 | 44.7µM | 0 | 0
Cc1ccc2cc(C(c3nnnn3C3CCCC3)N(Cc3ccco3)Cc3cccs3)c(=O)[nH]c2c1 (stereo not drawn) | 0 | 0 | 0 | 28µM | 0 | 0
O=C(NCCNC(=O)c1ccccc1O)c1ccccc1O | ? | 0 | 0 | 0[0.501 µM] | 0 | 0
COc1ccc(CCN(C)C/C=C/c2ccccc2[N+](=O)[O-])cc1OC | ? | 0 | 0 | - | 0 | 22µM
Cc1nc2ccccc2c(=O)n1NC(=O)C1CC1 | 0 | 0 | 0 | 0 | 0 | 0
COc1cc2ccccc2cc1C(=O)O | 0 | 0 | 0 | 0 | 0 | 0
CN1CCN(c2ccc(NC(=O)c3ccc(-c4cccc([N+](=O)[O-])c4)o3)cc2)CC1 | 45µM | 0 | ? | ? | ? | ?
CC1(C)CC(NC(=S)NCc2ccc3c(c2)OCO3)CC(C)(C)N1 | 56µM | - | - | 40µM | - | -
O=C(CSc1ccc(Cl)cc1Cl)N1CCC(c2nc3ccccc3s2)CC1 | 0 | 0 | 0 | 0 | 0 | 0
COc1ccccc1/C=N\NC(=O)c1c(C)nc2ccc(Cl)cn12 | 0 | 0 | 0 | 0 | 0 | 0
COC(=O)NNC(=S)NCc1ccc(C)cc1 | 0 | 0 | - | 0 | 0 | 0
CCCCC[C@@H](C)N1C[C@@H](COCc2ccccc2)Oc2cc(N3CC[C@H](N(C)C)C3)ccc2S1(=O)=O | - | 0 | - | - | 0 | -
Cn1c(=O)n(Cc2ccccc2Cl)c(=O)c2c1[nH]c(=S)n2C | ? | 0 | ? | 1.26µM | 0 | 12.6µM
SMILES | BAZ2B inh | CtBP-E1A blk | HP1b chromo inh | G9a inh | Six1-Eya2 inh | JMJD2A Tudor
CCOc1ccccc1Nc1nnc(SCC(=O)NC(Cc2c[nH]c3ccccc23)C(=O)O)s1 (stereo not drawn) | 0 | 0 | 0 | 40µM | ? | 0
CCOC(=O)c1c(-c2ccccc2)csc1NC(=O)c1nn(CC)cc1Br | 0 | 0 | 0 | ? | 0 | 0
Cc1cccc(-c2nnc(SCC(=O)c3ccc(O)cc3O)n2C)c1 | 0 | 0 | 0 | ? | 0 | 0
Nc1nnc(-c2ccc(Cl)c([N+](=O)[O-])c2)s1 | 0 | - | 0 | 44.7µM | 0 | 0
O=[N+]([O-])c1ccccc1CNc1ccc(F)c(Cl)c1 | 50µM | 0 | 0 | ? | 0 | ?
CCOC(=O)CCNC(=O)Nc1cc2nc(C)n(Cc3cccc(Cl)c3)c2nc1C | 0 | 0 | 0 | 0 | 0 | 0
c1csc(-c2nn3c(-c4ccncc4)nnc3s2)c1 | 0 | - | - | 0 | - | -
COc1cc(/C=N/Nc2nc3ccccc3o2)cc(OC)c1O | 0 | 0 | 0 | 40µM | 0 | ?
Oc1cccc(C(=S)N2CCCCC2)c1 | 0 | - | 0 | 31.6µM | 0 | 0[11.4 µM]
COc1ccc(CN2C=C3C(=O)C(C)(OC(=O)C4CCCC4)C(=O)C=C3C=C2c2ccsc2)cc1 (stereo not drawn) | ? | 0 | 0 | ? | 0 | ?
CC1CCCCN1CCCNC(=O)c1ccc(N2CCCC2=O)cc1 (stereo not drawn) | 0 | 0 | 0 | 0 | 0 | 0
CCN(CC)c1ccc(/C=N/NC(=O)CNC(=O)C2COc3ccccc3O2)c(O)c1 (stereo not drawn) | 0 | ? | 0 | 17.8µM | -69.7 | 50.1µM
O=c1[nH]c(=S)[nH]c2c1C(c1cc([N+](=O)[O-])c(N3CCOCC3)cc1N1CCOCC1)O2 (stereo not drawn) | 0 | 0 | 0 | 45µM | 0 | 0
Cc1ccc(S(=O)(=O)c2ccc([N+](=O)[O-])cn2)cc1 | ? | 0 | 0 | 40µM | 0 | 0
COc1ccc(C(=O)O)cc1NC(=S)NC(=O)/C=C/c1ccc(C(C)C)cc1 | 50µM | 0 | 0 | ? | 0 | 79µM
O=C(CNC(=O)c1ccc2c(c1)OCCO2)N/N=C/c1ccc(O)cc1O | 0 | -90 | 0 | 0 | -77 | 0
O=C(O)c1cccc2c1C(=O)c1ccccc1C2=O | - | 0 | 0 | ? | 0 | 0
CCOc1cc2c3c(c1)C1(Nc4ccccc4S1)C(=O)N3C(C)(C)CC2C (stereo not drawn) | 28µM | ? | ? | ? | ? | 35µM
O=C(NCCc1ccccc1)c1coc(=O)c(Br)c1 | 0 | 0 | 0 | 0 | 0 | 0
CC1(C)C2([N+](=O)[O-])CN3CC1([N+](=O)[O-])CN(C2)C3c1ccc(O)c(O)c1 (stereo not drawn) | 0 | 0 | 0 | 22.4µM | 0 | ?
CCOC(=O)c1ccccc1NC(=O)CN1C(=O)CC(c2ccccc2)Sc2ccccc21 (stereo not drawn) | 0 | - | 0 | 0 | - | 0
O=c1[nH]c(SCc2c(F)cccc2Cl)nc2c1CCC2 | 0 | - | 0 | 0 | - | 0
C(=C\c1ccccc1)/CN1CCN(C(c2ccccc2)c2ccccc2)CC1 | ? | 0 | 0 | 0 | 0 | 0
